Compound activity as filed in PubChem.
Compounds with a hit are over-represented: about 1.9% of the library has one in this group of screens.
HTR5A inv ctr – counter-screen for OPRM1-OPRD1 inverse agonists: human HTR5A inverse agonism; P47898; HTR5A cell line, luminescence; inhibition, % at 9.3 µM; 340,000 tested, 0.083% active; AID 504634; in the data active means inhibition mostly above about 23%, no sharp cut-off; inactive means mostly below about 18%;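 further: 0% = cells with DMSO and 100% = no-cell wells with DMSO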
Target sequence (P47898 whole entry, looked up): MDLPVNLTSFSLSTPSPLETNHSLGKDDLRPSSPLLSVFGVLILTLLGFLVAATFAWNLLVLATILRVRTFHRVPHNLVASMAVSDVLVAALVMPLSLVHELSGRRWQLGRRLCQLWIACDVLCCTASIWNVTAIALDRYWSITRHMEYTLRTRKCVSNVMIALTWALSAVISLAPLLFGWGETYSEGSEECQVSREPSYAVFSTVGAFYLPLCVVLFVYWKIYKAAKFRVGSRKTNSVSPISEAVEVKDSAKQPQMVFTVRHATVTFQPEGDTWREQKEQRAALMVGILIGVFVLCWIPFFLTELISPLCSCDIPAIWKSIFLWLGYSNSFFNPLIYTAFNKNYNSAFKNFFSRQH
MsrA inhibitor – inhibitors of bovine MsrA | inhibition, % at 15.5 µM | AID 651718 | 360,000 tested, 0.75% active | purified bovine MsrA, absorbance read-out; in the data active means inhibition above about 4.5%;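 further: 0% = vehicle wells with enzyme and 100% = reference inhibitor wells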
MOR-DOR ag – agonists of human mu-delta opioid receptor heterodimerization; P35372+P41143; cells, OPRM1-OPRD1 heterodimerization, luminescence; activation, % at 9.3 µM; 340,000 tested, 0.3% active; in the data active means activation above about 18%;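 further: 0% = vehicle-treated cells and 100% = reference agonist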
OPRM1-OPRD1 inv – inverse agonist of human OPRM1-OPRD1 heterodimerization | AID 504357 | inhibition, % at 9.3 µM | cell-based MOR-DOR heterodimer luminescence, inverse agonism | 340,000 tested, 0.21% active | P35372+P41143; in the data active means inhibition above about 22%, passing the limit was not always enough;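 further: 0% = cells with DMSO and 100% = wells without cells with DMSO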
MsrA act – activates bovine MsrA enzyme; purified bovine MsrA, absorbance read-out; activation, % at 10.6 µM; 360,000 tested, 0.3% active; in the data active means activation above about 7.5%;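 further: 0% = vehicle and 100% = reference activator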
HTR5A ag – HTR5A agonism, opioid heterodimer counter-screen; 340,000 tested, 0.61% active; AID 504692; HTR5A agonist assay, luminescence, cell-based; P47898; activation, % at 9.3 µM; in the data active means activation mostly above about 9.5%, no sharp cut-off; inactive means mostly below about 7.6%;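 further: 0% = cells with vehicle only and 100% = reference agonist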
MsrA activ conf – confirmation of bovine methionine sulfoxide reductase A activators; shares compounds with MsrA act; purified bovine MsrA, absorbance read-out; activation, % at 10.6 µM; 1,000 tested, 12% active; AID 602270; in the data active means activation above about 4%;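 further: enzyme coupled to thioredoxin and thioredoxin reductase with NADPH; 0% = vehicle wells and 100% = reference activator wells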
An asterisk follows results filed as active; nt = no result shown.

SMILES	HTR5A inv ctr	MsrA inhibitor	MOR-DOR ag	OPRM1-OPRD1 inv	MsrA act	HTR5A ag	MsrA activ conf
S=C1NCN(CC2CC2)CN1	nt	1	nt	nt	nt	nt	nt
Nn1cnnc1N/N=C\c1ccc(-c2ccccc2[N+](=O)[O-])o1	13	0	1	-4	20*	4	-1
CC(C)CCN1CC(C(=O)NC(C)C)CC1=O (stereo not given)	1	-2	-1	8	11*	-4	1
C(=C\c1nccc2c1[nH]c1ccccc12)/c1ccccc1	-16	-1	1	-6	2	4	nt
CCN(CC)S(=O)(=O)c1ccc(NC(=O)CNC2CCCCC2)cc1	13	-1	-4	16	8.4*	-4	-1
Cc1ccc(-c2csc3n[nH]c(=S)n23)cc1	-4	-1	3	-16	12*	-7	2
O=C(c1cc(Cl)c(=O)n(Cc2ccccc2)c1)N1CCOCC1	10	-1	-1	4	9.2*	-3	-1
CC(C)Cc1c(O)nc(SCC(=O)N2CCCCCC2)[nH]c1=O	-1	2	-1	5	22*	0	-1
O=C(COC(=O)c1ccc([N+](=O)[O-])s1)NC(=O)NCc1ccccc1	-11	1	9	-64	15*	4	0
S=c1[nH]nc(Cc2ccccc2)n1Cc1ccco1	6	-1	-3	14	7.7*	-1	0
O=C(N/N=C/c1ccc([N+](=O)[O-])s1)c1cccc(Br)c1	-41	1	8	-43	8.7*	2	6.6*
O=[N+]([O-])c1ccc(N/N=C/c2cn(Cc3ccc(F)cc3)c3ccccc23)nc1	-5	-1	-1	5	17*	0	0
CN1CCN(S(=O)(=O)c2cccc(C(=O)N(Cc3nnc(-c4ccccc4Cl)o3)C3CC3)c2)CC1	14	0	-2	9	7.8*	1	0
Cc1csc(N(C(=O)c2cccc(S(=O)(=O)N3CCCC3)c2)c2ccccc2)n1	31	0	-2	11	15*	0	-3
COc1cccc2cc(C(C)=O)c(=O)oc12	19	2	-1	4	-1	-4	nt
COc1ccc(-c2cc(=O)oc(-c3cccc(C)c3)n2)cc1	-12	0	-4	18	12*	-2	-3
CN(c1ccc(NC(=O)CCc2cn(Cc3ccc(Br)cc3)c3ccccc23)cc1)c1ccccn1	nt	2	nt	nt	nt	nt	nt
O=C(N/N=C/c1ccc(O)c2ncccc12)c1cccc(Br)c1	7	3	5	-26	15*	-3	-1
CCN(CC)CCn1c2c(c(SCC(=O)Nc3nc4ccc(C)cc4s3)nc1=O)CCC2	-15	0	-3	16	7.9*	-2	-1
COC(=O)c1ccc(/C=C2/SC(=S)N(CCC(=O)NCCCN3CCOCC3)C2=O)cc1	-7	1	-1	5	8.1*	3	-3
Cc1ccccc1N=Nc1c(O)[nH]c2ccccc12	nt	0	nt	nt	-1	nt	nt
O=C(COC(=O)c1ccc([N+](=O)[O-])s1)NCc1ccc(F)cc1	-5	0	-1	3	26*	4	22*
Cn1cc(CC(=O)Nc2ccc(Oc3cccnc3)cc2)c2ccccc21	nt	1	nt	nt	nt	nt	nt
S=c1nc(-c2cccc(Br)c2)[nH][nH]1	8	1	-1	4	9.8*	3	6.1*
O=C(c1ccc([N+](=O)[O-])o1)N1CCc2ccccc21	-5	3	8	-41	10*	-7	2
SMILES	HTR5A inv ctr	MsrA inhibitor	MOR-DOR ag	OPRM1-OPRD1 inv	MsrA act	HTR5A ag	MsrA activ conf
Nc1nc(=S)ss1	-6	1	-3	13	38*	1	28*
CC(NC(=O)COC(=O)c1ccc([N+](=O)[O-])s1)c1ccccc1 (stereo not given)	14	0	2	-10	-4	5	nt
Nc1nc2ccccc2cc1C(=O)NCc1ccc(-c2ccccc2)cc1	nt	-1	nt	nt	nt	nt	nt
COc1cc2c3nnc(-c4ccccc4)c-3cn(Cc3ccccc3F)c2cc1OC	nt	0	nt	nt	nt	nt	nt
O=C1CN(C(=O)COC(=O)c2ccc([N+](=O)[O-])s2)c2ccccc2N1	-26	nt	7	-29	41*	7	21*
CN(C)c1ccc(/C=N/NC(=O)c2ccc(Cl)cc2)cc1	-23	3	3	-17	-8	9	nt
COC(=O)CCS(=O)(=O)c1cc(Cl)ccc1Cl	-1	1	-2	10	8.3*	-3	0
Cc1cc(C(F)(F)F)n2nc(C)c(-c3ccc(Cl)cc3)c2n1	24	-1	5	-26	16*	9	0
O=C(NC(=S)NCCN1CCOCC1)c1ccccc1Cl	-21	0	0	2	-13	4	nt
CC(=O)N1c2ccccc2Sc2ccc3ccccc3c21	nt	1	nt	nt	9.2*	nt	-3
COc1ccc(N2CC(NC(=O)c3ccc4ccccc4c3)CC2=O)cc1OC (stereo not given)	0	-1	-3	15	11*	8	-1
O=C(NCc1ccccc1Cl)[C@H]1CCCN1C(=O)[C@H]1CCCN1C(=O)c1cccs1	nt	-1	nt	nt	9.2*	nt	-3
CN(C)N=Nc1nc2c([nH]1)c(=O)n(C)c(=O)n2C	-31	2	-1	4	-3	2	nt
CCOC(=O)c1cc2ccccc2n1C1CCN(C)CC1	nt	3	nt	nt	-4	nt	nt
CCC(=O)Nc1ccc(C(=O)Nc2cccnc2)cc1	-14	-1	-1	3	15*	-1	-1
c1ccc(N(c2ccccc2)c2nc(-n3ccnc3)nc(-n3ccnc3)n2)cc1	-23	2	0	-2	-3	1	nt
COC1OC(COCc2ccccc2)C2OC(C)(C)OC2C1O (stereo not given)	nt	0	nt	nt	nt	nt	nt
O=C(NCc1cccnc1)C(=O)NCC1OCCN1S(=O)(=O)c1ccc(F)cc1 (stereo not given)	-3	-1	0	-3	8.4*	1	1
C/C(=N\NC(=O)c1ccc(Cl)cc1)c1ccc(Br)s1	-8	1	3	-16	-3	3	nt
CCOc1ccc(NS(=O)(=O)c2ccc(N)cc2)cc1	-23	0	-1	4	-6	2	nt
CN[C@H]1C[C@@H](c2ccccc2Br)N(C(C)=O)C[C@H]1CO	nt	0	nt	nt	nt	nt	nt
Cc1cccc(Cl)c1NC(=O)NCCCN1CCOCC1	nt	-1	nt	nt	nt	nt	nt
CC(=O)C1=C(C)N(Cc2ccc(Br)cc2)C(=S)NC1c1cccc(Cl)c1 (stereo not given)	nt	1	nt	nt	nt	nt	nt
Cc1ccc(C2NC(=O)c3[nH]nc(-c4ccccc4)c32)cc1 (stereo not given)	nt	0	nt	nt	nt	nt	nt
CCCCNC(=O)CN(Cc1ccco1)S(=O)(=O)c1ccc(C(C)=O)cc1	13	0	-1	5	11*	-5	-2
